# Experimental data as given in PubChem BioAssay (Tox21).
# Values without a mark were called inactive. Inconclusive results are not listed. Where a call stands in place of a potency, no number is given. Calls of active or inactive are those of the source. Unless noted, calls come from the whole dose curve.
# Biological target: KiSS-1 receptor (Homo sapiens) (UniProt Q969F8)
# Assay: Human kisspeptin (KISS1R) small molecule agonists, calcium flux assay in KISS1R-HEK293 cells (AID 1920064; active = well fitted activation curve with a large enough effect in the repeat runs)
# Settings: KISS1R-HEK293, calcium flux fluorescence, agonist; series mostly up to 76.8 µM; activation: at the top concentration
# Summary of the method: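 HEK293 cells stably expressing human KISS1R were loaded with calcium dye for 1 h at 37 C, then given compound; fluorescence (Ex/Em 480/540) was read kinetically for 3 min. Fifteen concentrations, triplicate.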
# Sequence of KiSS-1 receptor (Homo sapiens) (Q969F8 whole entry, looked up): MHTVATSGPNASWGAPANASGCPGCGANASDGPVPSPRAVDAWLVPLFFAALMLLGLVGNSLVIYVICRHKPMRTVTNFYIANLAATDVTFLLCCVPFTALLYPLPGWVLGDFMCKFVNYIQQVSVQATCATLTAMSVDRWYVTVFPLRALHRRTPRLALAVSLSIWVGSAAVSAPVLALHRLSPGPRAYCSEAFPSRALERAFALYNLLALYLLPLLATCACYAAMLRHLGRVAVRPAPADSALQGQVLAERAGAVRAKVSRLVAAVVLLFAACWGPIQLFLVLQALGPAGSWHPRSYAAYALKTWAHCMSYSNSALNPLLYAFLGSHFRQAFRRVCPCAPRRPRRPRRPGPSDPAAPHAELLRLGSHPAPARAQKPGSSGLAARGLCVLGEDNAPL
row,SMILES,Potency
1,CCCCCCCCCCCCN,inactive
2,Nc1ccc(O)c(C(=O)O)c1,inactive
3,O=C1CCc2ccccc2O1,inactive
4,CC(=O)CCC=C(C)C,inactive
5,O=S(=O)(O)c1ccc(O)cc1,inactive
6,CC(=O)Oc1c(C)c(C)c2c(c1C)CC[C@@](C)(CCC[C@H](C)CCC[C@H](C)CCCC(C)C)O2,inactive
7,CC1(C)NC(=O)NC1=O,inactive
8,CCCCCC/C=C/CCCCCCCC(=O)O,inactive
9,CC(C)=CCO,inactive
10,C=C(C)C(=O)OCC(CC)(COC(=O)C(=C)C)COC(=O)C(=C)C,inactive

# Test system: not listed separately
# Assay: G protein-coupled receptor (GPCR) small molecule agonists, calcium flux assay: HEK293 wild type cell line counter screen (AID 1920065)
# Settings: HEK293 WT calcium flux, fluorescence, agonist mode; series mostly up to 57.6 µM; activation: at the top concentration
# Summary of the method: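 Wild-type HEK293 cells plated 18 h, loaded with calcium dye 1 h at 37 C, then compounds added in agonist mode (ATP as positive control). Kinetic fluorescence Ex/Em 480/540 recorded 3 min at 1 sec intervals; 15 concentrations, triplicate.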
row,SMILES,Potency
1,CCCCCCCCCCCCN,inactive
2,CC(O)CC(C)(C)O (stereo unspecified),inactive
3,O=C(c1ccc(O)cc1)c1ccc(O)cc1O,inactive
4,CCNc1ccccc1,inactive
5,Nc1ccc(O)c(C(=O)O)c1,inactive
6,O=C1CCc2ccccc2O1,inactive
7,CC(=O)CCC=C(C)C,inactive
8,C=C(C)C(=O)OCCOC(=O)C(=C)C,inactive
9,C#C[C@]1(O)CC[C@H]2[C@@H]3CCC4=Cc5oncc5C[C@]4(C)[C@H]3CC[C@@]21C,inactive
10,CC1(C)NC(=O)N(c2ccc([N+](=O)[O-])c(C(F)(F)F)c2)C1=O,inactive
11,O=S(=O)(O)c1ccc(O)cc1,inactive
12,CC(=O)Oc1c(C)c(C)c2c(c1C)CC[C@@](C)(CCC[C@H](C)CCC[C@H](C)CCCC(C)C)O2,inactive
13,CC1(C)NC(=O)NC1=O,inactive
14,O=C(C1CCCCC1)N1CC(=O)N2CCc3ccccc3C2C1 (stereo unspecified),inactive
15,CCCCCC/C=C/CCCCCCCC(=O)O,inactive
16,CC(C)=CCl,inactive
17,C/C=C1/CC2C=CC1C2 (stereo unspecified),inactive
18,COC(=O)c1ccccc1O,inactive
19,CC(C)=CCO,inactive

row,SMILES,Potency
1,Cc1ccc(C)c(OCCCC(C)(C)C(=O)O)c1,inactive
2,C=C(C)C(=O)OCC(CC)(COC(=O)C(=C)C)COC(=O)C(=C)C,inactive
3,S=c1nc[nH]c2nc[nH]c12,inactive
4,CC(C)(CO)CO,inactive
5,NC(CO)(CO)CO,inactive
6,N=C(N)c1ccc(OCCCCCOc2ccc(C(=N)N)cc2)cc1,inactive
7,CCCCCCCC(=O)OCC(O)CO (stereo unspecified),inactive
8,CCCCCCCCCCCCCC(=O)O,inactive
9,O=C(OCc1ccccc1)c1ccccc1,inactive
10,CN(C)c1ccc(C(=C2C=CC(=[N+](C)C)C=C2)c2ccccc2)cc1,inactive
11,Cc1ccc(C(=O)O)o1,inactive
12,O=[Se](O)O,inactive
13,CC(=O)c1nccs1,inactive
14,Cc1cc(C2(c3cc(C)c(O)cc3C)OS(=O)(=O)c3ccccc32)c(C)cc1O,inactive
15,CC12CCC(CC1)C(C)(C)O2,inactive
16,COc1cc(C=O)ccc1O,inactive
17,O=C(O)c1cn(-c2ccc(F)cc2)c2cc(N3CCNCC3)c(F)cc2c1=O,inactive
18,CC(=O)Nc1ccccc1,inactive

# Test system: not listed separately
# Assay: p53 small molecule agonists, cell-based qHTS assay with human liver microsomes (AID 1963577);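 note: p53 response element beta-lactamase reporter cells with liver microsomes plus NADPH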
# Settings: HCT-116 p53RE-bla with human liver microsomes, ratio, 16 h; series mostly up to 66 µM; activation: at the top concentration
# Summary of the method: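 In this qHTS, p53 response-element beta-lactamase cells receive test compound together with a microsome/NADPH activating system (0.5 mg/mL final each) and are incubated 16 h at 37 C before LiveBLAzer fluorescence detection.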
SMILES,Potency,activation [%]
CCCCCCCCCCCCN,inactive,
CC(O)CC(C)(C)O (stereo unspecified),inactive,
O=C(c1ccc(O)cc1)c1ccc(O)cc1O,inactive,
CCNc1ccccc1,inactive,
Nc1ccc(O)c(C(=O)O)c1,inactive,
O=C1CCc2ccccc2O1,inactive,
CC(=O)CCC=C(C)C,inactive,
CCO[Si](CCCNC(N)=O)(OCC)OCC,,3.57
C=C(C)C(=O)OCCOC(=O)C(=C)C,,0.379
C#C[C@]1(O)CC[C@H]2[C@@H]3CCC4=Cc5oncc5C[C@]4(C)[C@H]3CC[C@@]21C,inactive,
CC1(C)NC(=O)N(c2ccc([N+](=O)[O-])c(C(F)(F)F)c2)C1=O,inactive,
O=S(=O)(O)c1ccc(O)cc1,inactive,
CC(=O)Oc1c(C)c(C)c2c(c1C)CC[C@@](C)(CCC[C@H](C)CCC[C@H](C)CCCC(C)C)O2,inactive,
CC1(C)NC(=O)NC1=O,,-2.31
C[N+](C)(C)CCCCCC[N+](C)(C)C,inactive,
CCCCCC/C=C/CCCCCCCC(=O)O,inactive,
CC(C)=CCl,inactive,
C/C=C1/CC2C=CC1C2 (stereo unspecified),inactive,
CC(=O)Oc1ccc(C)cc1,inactive,
CC(C)=CCO,inactive,
C=C(C)C(=O)OCC(CC)(COC(=O)C(=C)C)COC(=O)C(=C)C,inactive,
CC(C)(CO)CO,inactive,
NC(CO)(CO)CO,inactive,
CCCCCCCC(=O)OCC(O)CO (stereo unspecified),inactive,
CN(C)c1ccc(C(=C2C=CC(=[N+](C)C)C=C2)c2ccccc2)cc1,inactive,
O=[Se](O)O,,-0.0797
Cc1cc(C2(c3cc(C)c(O)cc3C)OS(=O)(=O)c3ccccc32)c(C)cc1O,inactive,
CC12CCC(CC1)C(C)(C)O2,inactive,
COc1cc(C=O)ccc1O,inactive,
O=C(O)c1cn(-c2ccc(F)cc2)c2cc(N3CCNCC3)c(F)cc2c1=O,inactive,

# Test system: not listed separately
# Assay: p53 small molecule agonists, cell-based qHTS assay with rat liver microsomes (AID 1963578)
# Settings: HCT-116 p53RE-bla, beta-lactamase ratio, 16 h; series mostly up to 66 µM; activation: at the top concentration
# Summary of the method: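 Agonist mode in p53RE-bla reporter cells, with compounds co-incubated 16 h at 37 C alongside 0.5 mg/mL rat liver microsomes and 0.5 mg/mL NADPH (final), followed by a 2 h LiveBLAzer detection step.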
SMILES,Potency,activation [%]
CCCCCCCCCCCCN,inactive,
CC(O)CC(C)(C)O (stereo unspecified),inactive,
O=C(c1ccc(O)cc1)c1ccc(O)cc1O,,1.66
CCNc1ccccc1,inactive,
Nc1ccc(O)c(C(=O)O)c1,inactive,
O=C1CCc2ccccc2O1,inactive,
CC(=O)CCC=C(C)C,inactive,
CCO[Si](CCCNC(N)=O)(OCC)OCC,inactive,
C#C[C@]1(O)CC[C@H]2[C@@H]3CCC4=Cc5oncc5C[C@]4(C)[C@H]3CC[C@@]21C,inactive,
CC1(C)NC(=O)N(c2ccc([N+](=O)[O-])c(C(F)(F)F)c2)C1=O,inactive,
O=S(=O)(O)c1ccc(O)cc1,inactive,
CC(=O)Oc1c(C)c(C)c2c(c1C)CC[C@@](C)(CCC[C@H](C)CCC[C@H](C)CCCC(C)C)O2,inactive,
CC1(C)NC(=O)NC1=O,inactive,
C[N+](C)(C)CCCCCC[N+](C)(C)C,inactive,
CCCCCC/C=C/CCCCCCCC(=O)O,inactive,
COC(=O)c1ccccc1O,inactive,
CC(=O)Oc1ccc(C)cc1,inactive,
CC(C)=CCO,inactive,
C=C(C)C(=O)OCC(CC)(COC(=O)C(=C)C)COC(=O)C(=C)C,inactive,
S=c1nc[nH]c2nc[nH]c12,inactive,
CC(C)(CO)CO,inactive,
NC(CO)(CO)CO,inactive,
CCCCCCCCCCCCCC(=O)O,inactive,
CN(C)c1ccc(C(=C2C=CC(=[N+](C)C)C=C2)c2ccccc2)cc1,inactive,
O=[Se](O)O,,-2.76
CC(=O)c1nccs1,inactive,
CC12CCC(CC1)C(C)(C)O2,inactive,
COc1cc(C=O)ccc1O,inactive,
O=C(O)c1cn(-c2ccc(F)cc2)c2cc(N3CCNCC3)c(F)cc2c1=O,inactive,
